High-throughput results: PubChem, several laboratories
The list is not random: actives were taken first. Their share in the collection is about 5.3%.
Mot1-301 SUMO: SUMOylation pathway inhibition by Mot1-301 growth rescue; S. cerevisiae Mot1-301 growth rescue, ATP luminescence, 38.5C; percent above DMSO median, 100 means doubled; growth rescue, % at 18.8 µM; 320,000 compounds, 1% hits; AID 2716;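 active = every valid replicate shows activation above 250% relative to neutral control wells; inactive = the rest, any valid replicate at or below 250%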
HIF act: HIF pathway transcriptional activation. U2OS HRE-luciferase reporter, luminescence; normalized: DMSO 0%, desferrioxamine 100%. activation, % at 7.5 µM (by protocol). 300,000 compounds, 0.32% hits. AID 1910;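 active = mean activation of at least 10% of the iron chelator positive control signal, with at least half of replicates also reaching 10%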
ALR H2O2 inh: human ALR oxidase inhibition via reduced H2O2. purified ALR, DTT oxidation, H2O2 HRP-luminol luminescence. 290,000 compounds, 3.8% hits. inhibition, % (test concentration not listed). AID 485317. P55789;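 active = mean replicate inhibition above about 79%, with every replicate also reaching it, limit read from the data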
Target sequence (P55789 whole entry, looked up): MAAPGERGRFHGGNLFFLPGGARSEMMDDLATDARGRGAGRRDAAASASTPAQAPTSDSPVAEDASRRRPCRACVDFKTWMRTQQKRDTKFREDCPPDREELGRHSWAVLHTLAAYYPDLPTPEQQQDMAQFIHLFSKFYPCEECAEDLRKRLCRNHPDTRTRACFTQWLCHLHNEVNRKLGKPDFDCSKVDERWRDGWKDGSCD
M18AAP inhibitor: PfM18AAP enzyme inhibition; recombinant PfM18AAP, H-Glu-NHMec fluorogenic cleavage; inhibition, % at 7.35 µM; 290,000 compounds, 1.2% hits; AID 1822;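 active = inhibition above the campaign mean inhibition over all tested compounds plus 3 SD, cut at about 28% in these data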
Each line names hits and unclear results; the compound was inactive in the other large screens.

O=C(CN1CCCC1)N/N=C/c1c(O)ccc2ccccc12	HIF act 27.8
CCn1c(=O)n(CC)c2cc(N3CCCC3)c(NC(=O)c3cc(Br)ccc3OC)cc21	M18AAP inhibitor 30
Cc1cc(Cl)ccc1OC(C)C(=O)OCC(=O)c1ccc[nH]1 (centres undefined)	none (no result: HIF act, M18AAP inhibitor)
COc1ccccc1OCc1ccc(C(=O)NC2CCCCC2)o1	none
O=C(Nc1ccc(O)cc1)/C(=C/c1ccco1)NC(=O)c1ccccc1	ALR H2O2 inh 99
CCOC(=O)c1ccc(S(=O)(=O)NNC(=O)c2cccc(N(C)C)c2)cc1	ALR H2O2 inh 82
COc1ccccc1N1CCN(S(=O)(=O)c2ccccc2)CC1	ALR H2O2 inh 98
CCN(CC)c1ccc(/C=C2/C(=O)c3ccc(C(=O)O)cc3C2=O)cc1	ALR H2O2 inh 98 (no result: HIF act)
Cc1nn(Cc2ccc(Cl)cc2Cl)c(C)c1NC(=O)c1nn(C)cc1Cl	none
COC(=O)c1cc(NS(=O)(=O)c2ccc(C(C)C)cc2)ccc1N1CCOCC1	Mot1-301 SUMO 314
COc1ccc(-c2csc(NC(=O)[C@H](C)N3C(=O)C4CC=CCC4C3=O)n2)cc1OC (some centres undefined)	ALR H2O2 inh 91 (no result: HIF act, M18AAP inhibitor)
CC(C)(C)OC(=O)NCCCCCNC(=O)c1[nH]cnc1C(=O)Nc1ccon1	none (no result: HIF act, M18AAP inhibitor)
CC(C)NC(=O)c1nn2c(C(F)(F)F)cc(-c3ccco3)nc2c1Cl	ALR H2O2 inh 86
CC(C)(C)C(=O)O/N=C(\N)c1ccc(-c2csnn2)cc1	none
COc1ccc(/C=N/NC(=O)CCc2c(C)n[nH]c2C)cc1O	ALR H2O2 inh 99
CC(NC(=O)COC(=O)CN1C(=O)C2CCCCC2C1=O)c1ccccc1 (centres undefined)	none (no result: HIF act, M18AAP inhibitor)
CCn1c(=O)n(CC)c2cc(N)ccc21	ALR H2O2 inh 98
O=[N+]([O-])c1ccc(O)c(/C=N/Nc2nn[nH]n2)c1	ALR H2O2 inh 83.6
COc1ccc(N2CC(C(=O)Nc3c(C(N)=O)oc4ccccc34)CC2=O)cc1 (centres undefined)	none (no result: Mot1-301 SUMO, ALR H2O2 inh, M18AAP inhibitor)
O=C(N1CCCCC1)C1(S(=O)(=O)c2ccccc2)CC=CC1	none (no result: ALR H2O2 inh)
COc1cccc2c(=O)c3ccoc3n(C)c12	Mot1-301 SUMO 350.3
O=C(CC1Oc2ccccc2NC1=O)NCCc1ccccc1 (centres undefined)	ALR H2O2 inh 86 (no result: HIF act)
CCOc1cnn(-c2ccccc2)c(=O)c1Cl	ALR H2O2 inh 96
C=CC[C@@H](CC(=O)NCCO)C(=O)N[C@@H](C)COC(=O)[C@@H](CC=C)Cc1ccc(F)cc1	none (no result: HIF act, M18AAP inhibitor)
COc1ccccc1OCC(=O)NNC(=O)Nc1ccccc1	none (no result: M18AAP inhibitor)
CC(=O)Nc1ccc(NC(=O)c2sc(-c3ccccc3)nc2C)cc1	none (no result: ALR H2O2 inh)
CN(c1ccccc1)S(=O)(=O)c1cccc(C(=O)NCCc2ccc(O)c(O)c2)c1	ALR H2O2 inh 93, M18AAP inhibitor 40
Cc1ccc(C(=O)NCCNC(=O)COc2ccccc2Cl)cn1	none
CCN(CC)C(=O)c1cccc(NC(=O)CC23CC4CC(CC(C4)C2)C3)c1	none (no result: ALR H2O2 inh)
O=C(CSc1nnc(-c2cccnc2)n1Cc1ccco1)c1ccccc1	none
N#CC(C#N)=C(N)/C(C#N)=C/c1cc(O)c(O)c(O)c1	ALR H2O2 inh 96.2 (no result: HIF act, M18AAP inhibitor)
C[c-]1[c-](C)[c-](C)[c-](C)[c-]1C.[Fe].c1cc2nccc(N3CCCC3)[c-]2c1 (centres undefined)	ALR H2O2 inh 94 (no result: M18AAP inhibitor)
CC(C)[C@H](NC(=O)[C@H](Cc1ccccc1)n1c(=O)[nH]c2ccccc2c1=O)C(=O)N1CCC[C@@H]1C(=O)O	none (no result: ALR H2O2 inh)
CCC1CCCCN1C(=O)CSc1nc(N)c(NC(=O)c2ccco2)c(=O)[nH]1 (centres undefined)	ALR H2O2 inh 85.3
Nc1sc(-c2ccccc2)cc1-c1n[nH]c(=S)n1C1CCCCC1	ALR H2O2 inh 98
O=C(CNC(=O)c1cccs1)c1ccc(F)cc1	none (no result: ALR H2O2 inh)
O=C(CSc1nnnn1Cc1ccccc1)Nc1cccc(F)c1	none (no result: ALR H2O2 inh)
CC(Sc1nnc(C2CC2)n1C1CC1)C(=O)N(C)C1(C#N)CCCCC1 (centres undefined)	none (no result: HIF act, M18AAP inhibitor)
COc1ccc(OC)c(S(=O)(=O)Nc2ccc(O)c3ccccc23)c1	none
COc1ccccc1S(=O)Cc1ccc(C(=O)NC2CCCC2)o1 (centres undefined)	ALR H2O2 inh 94 (no result: HIF act)
CSc1nc(NCCCN(C)C)c2c3c(sc2n1)CN(C)CC3	M18AAP inhibitor 29
CC(C)C(C(=O)NCC1CCCO1)N(Cc1ccccc1)C(=O)CNS(=O)(=O)c1ccccc1 (centres undefined)	none (no result: ALR H2O2 inh)
S=c1[nH]nc(-c2cccc3ccccc23)n1-c1cccnc1	ALR H2O2 inh 91
COc1cccc2c3c(c(=O)[nH]c12)CC(C)(C)O3	none (no result: M18AAP inhibitor)
COC(=O)c1ccc(CSCC(=O)Nc2ccccc2)cc1	ALR H2O2 inh 92
CC(=O)NC(c1ccccc1)c1cc([N+](=O)[O-])c2cccnc2c1O (centres undefined)	none (no result: ALR H2O2 inh)
Cc1ccc(NC(=O)c2cc(NC(=O)c3ccccc3C(=O)O)ccc2N2CCCCC2)cc1	ALR H2O2 inh 99
CN1C(=O)/C(=C/c2cccc([N+](=O)[O-])c2)C(=O)N1c1ccccc1	ALR H2O2 inh 98
O=C(CNC(=O)c1ccco1)OCc1cccc(Cl)c1	none
O=C(O)CCn1c(-c2ccccc2)cc2c1CCCC2=O	M18AAP inhibitor 29
O=C(CN1C(=O)/C(=C\c2ccc(F)cc2)Oc2ccccc21)NCc1ccco1	none (no result: Mot1-301 SUMO, ALR H2O2 inh)
O=C(O)c1cc(NCc2ccc(F)cc2)ccc1N1CCOCC1	ALR H2O2 inh 97 (no result: Mot1-301 SUMO)
CCOC(=O)CSc1nc2ccccc2c(=O)n1CC	none
